# Assay results taken from PubChem BioAssay AID602192 (The Scripps Research Institute Molecular Screening Center, 2012).
# Hit rate of the full screen: of about 2,400 compounds, about 750 (31%) were called active.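 Rule for the calls: active = mean activation across replicates above the hit cutoff set in the earlier primary screen (cut at about 8% in these data); inactive = the rest.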 A selection follows.
# Molecular target: Melanocortin receptor 4 (Homo sapiens) (UniProt P32245)
# Assay: MC4R beta-arrestin agonists, retest, confirmation, cell-based, luminescence, U2OS (AID 602192)
# Conditions: U2OS MC4R beta-arrestin recruitment, at 8.9 µM, hits give high values, scaled DMSO 0%, Melanotan II 100%
# Chain of Melanocortin receptor 4 (Homo sapiens) (P32245 whole entry, looked up): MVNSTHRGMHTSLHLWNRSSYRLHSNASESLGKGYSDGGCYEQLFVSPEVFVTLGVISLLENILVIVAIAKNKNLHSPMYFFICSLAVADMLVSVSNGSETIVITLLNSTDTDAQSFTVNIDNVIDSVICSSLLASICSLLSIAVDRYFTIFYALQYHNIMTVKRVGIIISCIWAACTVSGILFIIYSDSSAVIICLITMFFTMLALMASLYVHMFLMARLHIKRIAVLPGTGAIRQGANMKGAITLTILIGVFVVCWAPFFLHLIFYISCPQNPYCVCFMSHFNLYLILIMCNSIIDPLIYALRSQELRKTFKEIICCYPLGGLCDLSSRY
row,SMILES,activation
1,COc1ccc2sc(-c3ccc(S(C)(=O)=O)cc3)c(C#Cc3cncn3C)c2c1,27.1% (active)
2,COc1ccc(Nc2oc(-c3ccccc3Cl)nc2C#N)cc1,6.82% (inactive)
3,COc1cc(/C=C(\C#N)C(=O)Nc2ccc3ccccc3c2)c([N+](=O)[O-])cc1OC,5.51% (inactive)
4,CC(=O)Nc1ccc(-c2csc(NC(=O)Nc3ccccc3)n2)cc1,26.9% (active)
5,COc1ccc(OCC(=O)Nc2ccc(N3CCC(C)CC3)cc2)cc1,2.6% (inactive)
6,COc1cccc(-c2cnc3c(NC(C)=O)cc(-c4cc(F)ccc4OC)cn23)c1,27.2% (active)
7,Cc1c(-c2ccccc2)n[nH]c1C(=O)N=Nc1c(O)[nH]c2ccccc12,3.31% (inactive)
8,Cc1ccsc1/C=N/Nc1ccc(Cl)nn1,2.12% (inactive)
9,COC(=O)c1nc2n(n1)C(c1ccc([N+](=O)[O-])cc1)C(C(=O)Nc1ccc(Cl)cc1)=C(C)N2 (configuration not stated),-3.03% (inactive)
10,COc1ccc(Cl)cc1-n1c(C)cc(C(=O)OCC(=O)N2CC(=O)Nc3ccccc32)c1C,10.5% (active)
11,COC(=O)c1sccc1NC(=O)CCC1CCCC1,0.35% (inactive)
12,O=C(CCCn1c(SCC(=O)c2ccc(F)cc2)nc2ccccc2c1=O)NCc1ccco1,4.27% (inactive)
13,Clc1ccccc1Nc1nc(NCc2cccs2)nc2ccsc12,2.53% (inactive)
14,Fc1ccccc1/C=N/Nc1cc(N2CCCCC2)ncn1,-2.37% (inactive)
15,COc1ccc(Cc2nnc(NC(=O)c3ccc(OC)cc3OC)s2)cc1,-0.87% (inactive)
16,CC(=O)Nc1ccc(NC(=O)c2sc3nc4c(c(-c5ccc(C)cc5)c3c2N)CCC4)cc1,5.71% (inactive)
17,COc1ccc(S(=O)(=O)N/N=C\c2ccc(OC)c(COc3ccc(C)cc3[N+](=O)[O-])c2)cc1,1.84% (inactive)
18,COc1cccc(NC(=S)NC(=O)c2c(Cl)c(C)nn2C)c1,0.75% (inactive)
19,COc1ccccc1-c1cc(NC(C)=O)c2ncc(-c3ccc(F)cc3)n2c1,15.2% (active)
20,COc1ccc(C)c(Cn2c(-c3nonc3N)nc3ccccc32)c1,-0.25% (inactive)
21,COc1ccc2nc(NC(=O)c3ccc(Br)s3)sc2c1,5.97% (inactive)
22,O=C(NCCc1c[nH]c2ccc(Cl)cc12)c1ccc([N+](=O)[O-])cc1,3.47% (inactive)
23,Cc1ccc2nc(-c3ccncc3)cc(C(=O)Nc3ccc(OC(F)F)cc3)c2c1,1.63% (inactive)

row,SMILES,activation
1,COc1ccccc1NC(=O)Nc1nnc(Cc2ccc(F)cc2)s1,4.89% (inactive)
2,CCCCCCCCCCOC(=O)Cn1c(COc2cccc(OC)c2)[n+](C)c2ccccc21,21.6% (active)
3,Cc1ccc(-n2nc3cc(Cl)c(NC(=O)c4ccco4)cc3n2)cc1,0.27% (inactive)
4,CN(C)CCNC(=O)c1cccc(-c2cnc3c(NC=O)cc(-c4cccc(C(F)(F)F)c4)cn23)c1,20.8% (active)
5,Oc1ccccc1N1CCN(c2ncnc3sc(-c4ccccc4)cc23)CC1,3.16% (inactive)
6,O=C(OC12CC3CC(CC(C3)C1)C2)c1ccc(NCc2cc(O)ccc2O)cc1,5.55% (inactive)
7,Cc1cc(/C=C(/C#N)C(=O)Nc2ccc(Cl)cc2)c(C)n1-c1cccnc1,0.76% (inactive)
8,Cc1nn2cc(-c3ccc(Cl)cc3)cnc2c1Br,-1.24% (inactive)
9,CCCCN1CC(C)(C)[C@H](CC(=O)Nc2ccc(Br)cc2)C1=O,1.84% (inactive)
10,Cc1ccc(NC(=O)Nc2ccccc2)c(Br)c1,3.05% (inactive)
11,CC(C)c1ccc2c(c1)c(SC(C)(C)C)c(CC(C)(C)C(=O)O)n2Cc1ccc(Cl)cc1,6.79% (inactive)
12,CC(=O)Nc1cc(-c2ccccc2N(C)C)cn2c(-c3ccc(F)c(Cl)c3)cnc12,26% (active)
13,CCN1CCC2(CC1)N=C(c1ccc(F)cc1)C(=S)N2C(=O)c1ccc(C)cc1,6.69% (inactive)
14,COc1ccc(-c2cc(NC=O)c3ncc(-c4ccccc4)n3c2)cc1OC,17.6% (active)
15,O=C(CCCCCn1c(=S)[nH]c2cc3c(cc2c1=O)OCO3)N1CCN(c2ccc(F)cc2)CC1,5.47% (inactive)
16,Cc1ccc(Nc2nnc(SCC(=O)c3cc4ccccc4o3)s2)cc1C,1.84% (inactive)
17,O=C(NC(=S)Nc1cccc2c(O)cccc12)c1cccc(Br)c1,14.4% (active)
18,CN(C)CCCN(C(=O)c1ccc(S(=O)(=O)N2CCCCCC2)cc1)c1nc2ccc(Br)cc2s1,15.3% (active)
19,COc1ccc(S(=O)(=O)N2CCC(C(=O)OCC(=O)c3ccccc3)CC2)cc1[N+](=O)[O-],5.6% (inactive)
20,Cc1ccc(S(=O)(=O)NCCC(=O)Nc2ccc(C)c(Cl)c2)cc1C,3.25% (inactive)
21,O=C(Nc1nc(-c2ccc(-c3ccccc3)cc2)cs1)c1cnccn1,10.5% (active)
22,COCCNc1nc(Nc2ccccc2Cl)c2sc(-c3ccccc3)cc2n1,11.8% (active)
23,COc1ccc(/C=N/NC(=O)Nc2ccc3nsnc3c2)c(OC)c1,-0.12% (inactive)

row,SMILES,activation
1,CCn1c(SCC(=O)Nc2cccc(F)c2)nnc1-c1cc2cc(Br)ccc2o1,2.27% (inactive)
2,CCCOc1ccc(C(=O)C(CCC(CNCC)C(=O)c2ccc(OCCC)cc2)CNCC)cc1 (configuration not stated),47% (active)
3,COc1ccc(Nc2ncnc3sc(-c4ccccc4)cc23)c(OC)c1,5.2% (inactive)
4,COC(=O)c1c(C)[nH]c(C(=O)/C=C/c2ccc(Cl)cc2)c1C,2.58% (inactive)
5,COC(=O)c1sccc1NC(=O)c1cc(OC)c(OC)c(OC)c1,3.33% (inactive)
6,COc1ccc(CC(N)c2csc(NC(=O)NC(c3ccccc3)c3ccccc3)n2)cc1 (configuration not stated),17.4% (active)
7,O=C(COC(=O)c1cccc(Br)c1)Nc1cccc2c1C(=O)c1ccccc1C2=O,8.85% (active)
8,Cc1cc(OCc2cc(C(=O)NCc3cc(C(C)C)no3)no2)cc(C)c1Cl,-1.7% (inactive)
9,Cn1c(=S)sc2ccc3ccccc3c21,2.83% (inactive)
10,O=C(CCCN1C(=O)/C(=C/c2cccs2)SC1=S)Nc1ccc(O)cc1,11.8% (active)
11,Cc1ccc(-n2nc(C)c(/C=N/NC(=O)c3cccs3)c2Cl)cc1,12% (active)
12,COc1ccc(C(=O)n2nc(-c3ccc(C)cc3)nc2N)cc1OC,0.77% (inactive)
13,CC(=O)c1sc(NC(=O)CCCOc2ccccc2C)nc1C,5.8% (inactive)
14,Cc1ccc(C(=O)Nc2ccc(NC(=O)c3cccs3)cc2)c(C)c1,2.47% (inactive)
15,O=C(NC(c1ccc(-c2ccccc2)cc1)c1cnccn1)C1CCN(CCOc2ccc(Cl)cc2Cl)CC1 (configuration not stated),7.32% (inactive)
16,CCCCNc1c(-c2cccc(Sc3ccc(OC)cc3)c2)nc2ccccn12,5.36% (inactive)
17,O=C(OCc1cn(-c2ccc(Cl)c(Cl)c2)nn1)c1ccccc1Cl,-2.69% (inactive)
18,CCc1ccc(Nc2ncc3c(n2)CC(c2ccco2)CC3=O)cc1 (configuration not stated),0.77% (inactive)
19,COc1c(Cl)cc(C(=O)Nc2ccc(Cl)cn2)cc1Cl,2.15% (inactive)
20,O=C(CSc1ccccc1)Nc1nnc(/C=C/c2ccccc2)s1,32.6% (active)
21,Cc1csc(NC(=O)c2ccc(-c3ccc(Cl)cc3Cl)o2)n1,9.09% (active)
